Source: PubChem BioAssay (EPA / NIEHS)
The source made the active and inactive calls. Rule for the calls: active = hit-call score of the fitted dose curve at least 0.9, where 1 is the maximum; inactive = score below 0.9.

biological target: CCAAT/enhancer-binding protein beta (Homo sapiens) (UniProt P17676); assay: ATG_C_EBP_CIS: Attagene CIS-FACTORIAL HepG2 Assay for human CCAAT/Enhancer Binding Protein (C/EBP) beta (AID 2282927); settings: HepG2 Attagene cis-factorial transcription factor reporter; actives raise or lower the signal
Sequence (P17676 whole entry, looked up): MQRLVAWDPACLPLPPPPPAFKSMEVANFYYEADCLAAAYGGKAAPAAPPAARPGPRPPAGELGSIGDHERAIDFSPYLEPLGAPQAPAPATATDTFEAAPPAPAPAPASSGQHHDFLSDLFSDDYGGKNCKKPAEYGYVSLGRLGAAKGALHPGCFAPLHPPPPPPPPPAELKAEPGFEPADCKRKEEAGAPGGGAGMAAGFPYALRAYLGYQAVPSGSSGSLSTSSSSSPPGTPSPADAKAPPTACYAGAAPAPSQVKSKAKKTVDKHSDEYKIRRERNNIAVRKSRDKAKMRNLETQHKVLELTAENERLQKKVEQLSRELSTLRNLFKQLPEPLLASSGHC
Procedure: ATG_CIS is a cell-based, multiplexed-readout assay that uses HepG2, a human liver cell line, with measurements taken at 24 hours after chemical dosing in a 24-well plate.ATG_C_EBP_CIS is one of 52 assay component(s) measured or calculated from the ATG_CIS assay. It is designed to make measurements of mRNA induction, a form of inducible reporter, as detected with fluorescence intensity signals by Reverse transcription polymerase chain reaction (RT-PCR) and Capillary electrophoresis technology.Data from the assay component ATG_C_EBP_CIS was analyzed into 1 assay endpoint. This assay endpoint, ATG_C_EBP_CIS, was analyzed with bidirectional fitting relative to DMSO as the negative control and baseline of activity. Using a type of inducible reporter, measures of mRNA for gain or loss-of-signal activity can be used to understand the reporter gene at the transcription factor-level as they relate to the gene CEBPB. Furthermore, this assay endpoint can be referred to as a primary readout, because this assay has produced multiple assay endpoints where this one serves a reporter gene function. To generalize the intended target to other relatable targets, this assay endpoint is annotated to the dna binding intended target family, where the subfamily is basic leucine zipper.
Human liver HepG2 cells are transiently transfected with multiple reporter transcription units (MRTUs) in 6-well plates using FuGene 6 reagent (Roche; 3 ml FuGene/1 mg DNA). The MRTU constructs are regulated by a cis-regulating element (promoter). […] A major difference between the CIS and TRANS system is that in CIS activities of endogenous TFs are measured, whereas the TRANS assay evaluates changes in activities of exogenous, chimeric NR-Gal4 proteins. […] At the end of 24 hour incubation, total RNA was isolated using TriZol reagent (Invitrogen). The isolated RNA is then reverse-transcribed using oligo(dT) primer and Mo-MLV reverse transcriptase (Invitrogen) with DNAse I (Ambion) treatment for 30 min. The one-tenth of the produced cDNA was amplified by PCR using Taq DNA polymerase (Invitrogen) and two reporter sequence-specific primers. The PCR products were fluorescently labeled by primer extension with 6-arboxyfluorescein (6-FAM) 5'-labeled reporter sequence-specific primer (2 min at 95 C, 20 s at 68 C and 10 min at 72 C) and these products were digested with 5U of HpaI (New England Biolabs) for 2h at 37 C. The fragments were purified using Qiaquick PCR columns (Qiagen), analyzed on an ABI 3130xL genetic analyzer (Applied Biosystems) with peak positions identified by using a set of X-rhodamine (ROX)-labeled MapMarker1000 molecular weight standards (BioVentures). The raw capillary electrophoresis data was processed using Attagraph software (Attagene).

| SMILES | outcome |
| --- | --- |
| CCCCCCC(C)OC(=O)CCCCC(=O)OC(C)CCCCCC (stereo not given) | inactive |
| c1ccc(-c2ccccc2-c2ccccc2)cc1 | inactive |
| O=C(Cl)C(F)(F)C(F)(F)C(F)(F)C(F)(F)C(F)(F)C(F)(F)C(F)(F)C(F)(F)F | inactive |
| FC(F)(F)C(F)(F)C(F)(F)C(F)(F)C(F)(F)C(F)(F)C(F)(F)I | inactive |
| CCCCC(CC)COP(=O)(O)OCC(CC)CCCC (stereo not given) | inactive |
| CC(=O)Nc1ccc(N=Nc2cc(C)ccc2O)cc1 | inactive |
| O=C(O)C(F)(F)C(F)(F)C(F)(F)C(F)(F)C(F)(F)C(F)(F)C(F)(F)C(F)(F)Cl | inactive |
| CCc1c(Br)c(Br)c(Br)c(Br)c1Br | inactive |
| Nc1ccc(S(=O)(=O)Nc2nccs2)cc1 | inactive |
| OC[C@@H](O)[C@@H](O)[C@H](O)[C@@H](O)CO | inactive |
| O=C(C=Cc1ccccc1)OCC=Cc1ccccc1 | inactive |
| FC(F)(F)C(F)(F)C(F)(F)N(C(F)(F)C(F)(F)C(F)(F)F)C(F)(F)C(F)(F)C(F)(F)F | inactive |
| CCO[Si](CCC(F)(F)C(F)(F)C(F)(F)C(F)(F)C(F)(F)C(F)(F)F)(OCC)OCC | inactive |
| O=S(=O)(OCC(F)F)C(F)(F)F | inactive |
| FC(F)(F)C(F)(F)C(F)(F)C(F)(F)C(F)(F)C(F)(F)C(F)(F)Br | inactive |
| O=S(=O)(O)c1ccc2ccccc2c1 | inactive |
| CNC(=S)NC | inactive |
| FC(F)(F)C(F)(F)C(F)(F)C(F)(F)CCI | inactive |
| C(=C(c1ccccc1)c1ccccc1)c1ccccc1 | inactive |
| Nc1cc(Cl)c(N)c(Cl)c1 | inactive |

| SMILES | outcome |
| --- | --- |
| C=C(C)C(=O)OCCC(F)(F)C(F)(F)C(F)(F)C(F)(F)C(F)(C(F)(F)F)C(F)(F)F | inactive |
| C=CC(=O)OCC(F)(F)C(F)(F)C(F)(F)C(F)(F)C(F)(F)C(F)(F)C(F)(F)F | inactive |
| O=C(O)C(F)(OC(F)(F)C(F)(OC(F)(F)C(F)(F)C(F)(F)F)C(F)(F)F)C(F)(F)F (stereo not given) | inactive |
| O=S(=O)(OCCOC(F)(F)F)C(F)(F)F | inactive |
| O=C(OCCOCCOCCOC(=O)c1ccccc1)c1ccccc1 | inactive |
| Cc1ccc(S(=O)(=O)NCl)cc1 | inactive |
| Cc1ccc(S(=O)(=O)OCC(F)(F)C(F)(F)C(F)(F)C(F)(F)C(F)(F)C(F)F)cc1 | inactive |
| O=C(O)C(F)(OC(F)(F)C(F)(OC(F)(F)C(F)(OC(F)(F)C(F)(F)C(F)(F)F)C(F)(F)F)C(F)(F)F)C(F)(F)F (stereo not given) | inactive |
| FC(F)(Br)C(F)(F)C(F)(F)C(F)(F)C(F)(F)C(F)(F)Br | inactive |
| CC/C=C\CCOC(C)=O | inactive |
| C#C[C@]1(O)CC[C@H]2[C@@H]3CCc4cc(OC)ccc4[C@H]3CC[C@@]21C | inactive |
| FC(F)(F)C(F)(F)C(F)(F)C(F)(F)C(F)(F)C(F)(F)C(F)(F)C(F)(F)CCS | inactive |
| O=C(O)C(F)(F)C(F)(F)C(F)(F)F | inactive |
| CC(C)=CCCC(C)CCOC(=O)C(C)C (stereo not given) | inactive |
| O=C(O)C(F)(F)C(F)(F)C(F)(F)C(F)(F)C(F)(F)C(F)(F)C(F)(F)C(F)(F)C(F)(F)C(F)(F)C(F)(F)C(F)(F)F | inactive |
| CCCCCCCCCCCCCCCC[N+](C)(C)Cc1ccccc1 | inactive |
| FC(F)(F)C(F)(F)C(F)(F)C(F)(F)C(F)(F)C(F)(F)CCS | inactive |
| CCCCCCCOC(=O)c1ccccc1C(=O)OCCCCCCC | inactive |
| CCCCCCOC(=O)c1ccccc1O | inactive |
| O=C(O)C(F)(F)C(F)(F)C(F)(F)C(F)(F)C(F)(F)C(F)(F)C(F)(F)C(F)(F)C(F)(F)C(F)F | inactive |
